Holding throughout (assay): qHTS profiling for inhibitors of Plasmodium falciparum proliferation (AID 504749); also: nearly all actives have a fitted effect of over 60% in size
Common to all, as to details: P. falciparum in erythrocytes, SYBR Green DNA, 72 h; series mostly up to 28.7 µM
In general terms: In qHTS, concentration-response curves come from the screen itself.

Experiment [1] relates to CP215. The gist of the method:
(§1)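 SYBR Green fluorescence of parasite DNA, read after lysis and overnight dark incubation, measured growth over 72 h in erythrocyte culture at 0.3% parasitemia and 2.5% hematocrit. Data normalised to DMSO and 0.29 uM artemisinin, with plate-drift correction.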

Experiment [2] relates to CP217. The gist of the method:
as §1

Experiment [3] has as its system CP237. The method, boiled down: as §1
Experiment [4] has as its system CP238. The gist of the method:
as §1

Experiment [5] concerns CP247. The method, boiled down: as §1
Experiment [6] deals with CP250. The gist of the method: as §1
Experiment [7] deals with CP252. The method, boiled down:
as §1

The subject of experiment [8] is CP256. The gist of the method:
as §1

Experiment [9] relates to CP260. The gist of the method:
as §1

In experiment [10] the test system is CP262. The method, boiled down:
as §1

This is an account of results in PubChem BioAssay (NCATS).

Inconclusive results are not listed. Active and inactive are the calls of the source. Calls follow the shape of the dose curve; as a rule, active = well fitted inhibition curve with a large enough effect; inconclusive = small, poorly fitted or top-dose-only effect; inactive = flat fitted curve, though single readings scatter.
Potency is read from the fitted curve at half-maximal effect.

As to `COC(=O)[C@H]1[C@H]2C[C@@H]3c4[nH]c5ccccc5c4CCN3C[C@H]2C[C@@H](OC(=O)c2cc(OC)c(OC)c(OC)c2)[C@@H]1OC`, the Potency in experiment [1] is 0.757 µM (active); in [2], 0.355 µM (active); in experiment [3], 126 nM (active); in experiment [4] it was 0.355 µM (active); in [5], 0.398 µM (active); in experiment [6] it was 447 nM (active). Besides, the Potency is 398 nM (active) in [7], 398 nM (active) in experiment [8], 282 nM (active) in experiment [9] and 1.2 µM (active) in experiment [10].
For `CC(C(=O)O)c1ccc(N2Cc3ccccc3C2=O)cc1` (centres undefined), the Potency result in experiment [1], in experiment [2], in experiment [3], in experiment [4], in [5] and in experiment [6] was “inactive” in each case. In addition, the Potency result in experiment [7], in experiment [8], in experiment [9] and in experiment [10] was “inactive” each time.
Consider `CCCCCCCC/C=C\CCCCCCCC(=O)O`, for which the Potency entry in experiment [1], in experiment [2], in experiment [3], in experiment [4], in experiment [5] and in [6] was “inactive” throughout. Further, the Potency entry in experiment [7], in experiment [8], in experiment [9] and in experiment [10] was “inactive” in each case.
For the compound `CCOC(=O)C1=C(C)NC(C)=C(C(=O)OCC)C1c1ccccc1C=CC(=O)OC(C)(C)C`, the Potency in experiment [1] was 16.9 µM (active); in experiment [2] it was 10 µM (active); in [3] it was 8910 nM (active); in [4] it was 10 µM (active); in [7] it was 10000 nM (active); in [10] it was 12 µM (active). In addition, the Potency result in experiment [8] is “inactive”.
With `CCOc1ccc(N=Nc2ccc(N)cc2N)cc1`, the Potency result in experiment [1], in [2], in experiment [3], in experiment [4], in [6] and in experiment [7] was “inactive” throughout. Besides, the Potency entry in [8], in experiment [9] and in [10] was “inactive” in each case.
Turning to `CC(O)CO` (centres undefined), the Potency result in experiment [1], in experiment [2], in experiment [3], in experiment [4], in [5] and in [6] was “inactive” each time. Besides, the Potency result in [7], in experiment [8], in experiment [9] and in experiment [10] was “inactive” each time.
For the compound `C[C@]12CCC(=O)C=C1CC[C@@H]1[C@@H]2[C@@H](O)C[C@@]2(C)[C@H]1CC[C@]2(O)C(=O)COP(=O)(O)O`, the Potency result in experiment [1], in experiment [2], in [3], in experiment [4], in experiment [6] and in experiment [7] was “inactive” in each case. Besides, the Potency entry in [8], in experiment [9] and in experiment [10] was “inactive” throughout.
Consider `CC1=C(/C=C/C(C)=C/C=C/C(C)=C/C=C/C=C(C)/C=C/C=C(C)/C=C/C2=C(C)C(=O)CCC2(C)C)C(C)(C)CCC1=O`, for which the Potency entry in experiment [1], in [2], in [3], in [4], in experiment [5] and in [6] was “inactive” each time. Besides, the Potency entry in experiment [7], in experiment [9] and in experiment [10] was “inactive” each time.
For `CC[C@@]1(O)C(=O)OCc2c1cc1n(c2=O)Cc2cc3c([N+](=O)[O-])cccc3nc2-1`, the Potency in [1] was 13.5 µM (active); in [2] it was 10 µM (active); in experiment [3] it was 3980 nM (active); in experiment [4], 8.91 µM (active); in experiment [5], 11.2 µM (active); in [6], 12600 nM (active). In addition, the Potency in experiment [8] is 11200 nM (active); in experiment [9], 3550 nM (active).
Turning to `COC(C(=O)C(O)C(C)O)C1Cc2cc3cc(OC4CC(OC5CC(O)C(O)C(C)O5)C(O)C(C)O4)c(C)c(O)c3c(O)c2C(=O)C1OC1CC(OC2CC(OC3CC(C)(O)C(O)C(C)O3)C(O)C(C)O2)C(O)C(C)O1` (centres undefined), the Potency is 2.39 µM (active) in [1]; 0.282 µM (active) in experiment [2]; 100 nM (active) in [3]; 0.251 µM (active) in experiment [4]; 251 nM (active) in [6]; 251 nM (active) in [7]. Moreover, the Potency in [8] is 316 nM (active); in experiment [9], 126 nM (active); in experiment [10], 2.13 µM (active).
With `Cc1c(C)c2c(c(C)c1O)CC[C@@](C)(CCC[C@@H](C)CCC[C@@H](C)CCCC(C)C)O2`, the Potency result in [1], in experiment [2], in [3], in [4], in experiment [5] and in experiment [6] was “inactive” throughout. In addition, the Potency result in [7], in experiment [8], in [9] and in experiment [10] was “inactive” throughout.
With `Cc1ccccc1`, the Potency result in experiment [1], in [2], in experiment [3], in [4], in [5] and in experiment [6] was “inactive” throughout. Also, the Potency entry in experiment [7], in [8], in experiment [9] and in experiment [10] was “inactive” each time.
For the compound `Nc1c(Br)cc(Br)cc1CNC1CCC(O)CC1` (centres undefined), the Potency result in experiment [1], in experiment [2], in experiment [4], in experiment [5], in experiment [6] and in experiment [7] was “inactive” each time. Moreover, the Potency entry in experiment [8], in experiment [9] and in experiment [10] was “inactive” in each case.
For the compound `Cc1ccccc1OCC(O)CNCCOc1ccc(C(N)=O)cc1` (centres undefined), the Potency result in experiment [1], in [2], in experiment [3], in experiment [4], in [5] and in experiment [6] was “inactive” in each case. The Potency entry in experiment [7], in [8], in [9] and in experiment [10] was “inactive” throughout.
Take `O=CCCCC=O`: the Potency entry in [1], in experiment [2], in experiment [3], in experiment [4], in [5] and in experiment [6] was “inactive” each time. Further, the Potency result in [7], in experiment [8] and in experiment [10] was “inactive” throughout.
`O=C(O)CCC(=O)C(=O)O`: the Potency entry in experiment [1], in experiment [2], in [3], in experiment [4], in experiment [5] and in experiment [6] was “inactive” each time. In addition, the Potency entry in experiment [7], in experiment [8], in experiment [9] and in [10] was “inactive” throughout.
On to `CC1=CCC(C(C)(C)O)CC1` (centres undefined), for which the Potency result in experiment [1], in experiment [2], in [3], in experiment [4], in [5] and in experiment [6] was “inactive” each time. Besides, the Potency result in experiment [7], in experiment [8], in [9] and in experiment [10] was “inactive” each time.
Turning to `Oc1cc(O)c2c(c1)OC(c1ccc(O)c(O)c1)C(O)C2` (centres undefined), the Potency result in experiment [1], in experiment [2], in experiment [3], in experiment [4], in experiment [5] and in [6] was “inactive” in each case. For the same compound, the Potency result in [7], in [8], in experiment [9] and in [10] was “inactive” each time.
As to `Nc1c(N=Nc2ccc(-c3ccc(N=Nc4cc(S(=O)(=O)O)c5ccccc5c4N)cc3)cc2)cc(S(=O)(=O)O)c2ccccc12`, the Potency result in experiment [1], in experiment [2], in [3], in experiment [4], in experiment [5] and in experiment [6] was “inactive” in each case. The Potency result in experiment [7], in experiment [8], in experiment [9] and in [10] was “inactive” in each case.
